Assay results as given in ChEMBL document CHEMBL3988442, “University of Dundee, Small-Polar-MMV Screening Library” (2021).
Screen size: about 53,000 compounds; about 900 (1.7%) showed an effect of 50% or more. Only a selection was taken, and strong results are over-represented in it overall.

The molecules below were run on Mycobacterium tuberculosis (assay: Cornell - Phenotypic assay to identify agents that inhibit growth of Mycobacterium tuberculosis). Conditions: 10 mM as filed; unlikely as a test dose.
Type: functional
Parameters: scale not given: direction of the effect not stated beside the values

Structure (SMILES) | Percent Effect
O=C(c1ccco1)N1CCC(n2nc(-c3ccco3)ccc2=O)CC1 | 11.6%
CC(C)CC(=O)Nc1ccc(Oc2ccsc2C(=O)O)cc1 | 38.91%
COc1ccc(-n2cc(CNC(=O)c3ccc[nH]3)nn2)cc1 | 1.2%
O=C(NCc1ccc(Br)cc1F)C1(O)CCSCC1 | 15.88%
OCc1csc(N2C[C@@H](CN3CCCCCC3)[C@@H](CO)C2)n1 | -1.997%
Cc1ccc(-n2nnc(C(=O)NCC3CCCCC3)n2)cc1 | 32.3%
COCc1noc(CN2C[C@H](NS(C)(=O)=O)[C@@H](C3CC3)C2)n1 | 15.5%
COCCN1C[C@@H]2[C@@H](OC)CCN(S(=O)(=O)c3cccnc3)[C@@H]2C1.O=C(O)C(F)(F)F.O=C(O)C(F)(F)F | 21.64%
Br.O=C(CN(C1=NCCCC1)c1ccccc1)c1ccc2c(c1)OCCO2 | 22.49%
NC(=O)C1=NC2=NS(=O)(=O)c3ccccc3N2N1Cc1ccccc1Cl | 106.2%
CCCn1cc(-c2cc(-c3ccoc3)c(C#N)c(N)n2)c(C)n1 | 46%
Cc1cccc(CN2CCC3(CCN(c4ncccn4)CC3)C2=O)c1.O=C(O)C(F)(F)F | 58.32%
O=C1CCC(=O)N1c1nn(Cc2ccc(F)cc2)cc1Cl | -47.77%
CCC(C)(CCO)NC(=O)c1ccon1 (centres undefined) | -22.18%
Fc1cccc2[nH]c(CN3CCn4c(nnc4C4CC4)C3)nc12 | -6.1%
Cc1ccccc1CC(=O)N[C@@H]1CCC[C@@H](N2CCNC(=O)C2)[C@@H]1O | 3.763%
CSc1nccc(-c2cccc(-c3ccn(CC4COCCO4)n3)c2)n1 (centres undefined) | 71.9%
NC(=O)c1ccc(NC(=O)N2CCN(c3cccs3)CC2)c(F)c1 | 54.78%
CC(=O)N1CCC2(C1)CN(S(=O)(=O)c1ccccc1)C2 | 13.22%
Cc1ocnc1CNC(=O)Nc1ccc(N2CCOC(C)C2)cc1 (centres undefined) | 104%
N[C@@H](Cc1ccccc1)c1nnc(S(=O)(=O)Cc2ccccc2)o1 | -19.29%
COc1cccc(N2CCN(CC(O)c3cc(C)ccc3C)CC2)c1 (centres undefined) | -17.91%
CC(C)CN1Cc2cccc(NC(=O)Cc3ccon3)c2C1 | 8.389%
CCN(CC)CCn1c(=O)oc2ccccc21.Cl | 61.39%
O=C(O)C(F)(F)F.O=C(O)C(F)(F)F.O=C(O)C(F)(F)F.c1cc(CNCC2OCCc3cn(CC4CCOCC4)nc32)ccn1 (centres undefined) | -7.498%
COc1ccc(CNC(=O)Nc2ccc(S(=O)(=O)C(F)F)cc2)cc1 | 13.14%

Structure (SMILES) | Percent Effect
Cc1ccc(CCCC(=O)N(C)CCN2CCOCC2)cc1 | -37.37%
COCc1cc(N2CCc3onc(-c4cccc(OC)c4)c3C2)ncn1 | 25.42%
CCc1ncc(CN2C[C@@H]3C[C@@H](O)CN3C[C@@H]2Cc2ccccc2)cn1 | 42.85%
Clc1ccc(C2(CNC3=NCCN3)CC2)cc1.I | -15.81%
Cc1cc(-c2cnc(NCc3ccncc3)nc2C(C)C)on1 | 71.23%
Cc1ccc(NS(=O)(=O)c2cnn(-c3ccccc3)c2)c(C(=O)O)c1 | 55.25%
Cn1ccc(-c2cc(C(=O)N3CCOCC3)c3ccccn23)n1 | -21.75%
COc1ccc2c(c1)CN(c1nc(C)cc(C)n1)CC2 | 63.12%
CCc1nn(-c2cc(Oc3cccc(C)c3)nc(C)n2)c(N)c1C#N | 11.01%
CCN(C(=O)CCc1ccc2[nH]ccc2c1)C1CC(=O)NC1=O (centres undefined) | 14.54%
CC(C)NC(=O)[C@@H](NC(=O)N1CCN(c2ccc(Cl)cc2)CC1)C(C)C | 70.57%
O=C(O)C(F)(F)F.O=C1COC2(COCCN(Cc3ccsc3)C2)CN1c1ccoc1 (centres undefined) | -47.88%
C=Cn1ncc(CN2C[C@@H]3CCCN3C[C@@H]2CCSC)c1C | -11.11%
Cc1nc(C)c(C(=O)N2CCCC2c2nnc3n2CCCCC3)s1 (centres undefined) | 13.16%
COc1cc(C2Nc3cc(Cl)ccc3C3=NCCN32)cc(OC)c1OC (centres undefined) | -27.36%
COc1cccc(/C=C/CCN2CCN(S(C)(=O)=O)CC2)c1 | 79.58%
CCCS(=O)(=O)NCCn1ccc(-c2cccs2)n1 | -17.91%
CCC(=O)NC(Cc1cc(N(C)C)nc(C2CC2)n1)c1ccccc1 (centres undefined) | 47.48%
CNC(=O)c1cccc(C2CNCCN2C(=O)C2CCNCC2)c1 (centres undefined) | 0.2477%
CNC(=O)NCC1CCC2(CCN(C(=O)c3ccccc3)CC2)CO1 (centres undefined) | 2.943%
COc1ccc2c(c1)C1(CCN(Cc3nccs3)CC1)N(C)CC2.O=C(O)C(F)(F)F.O=C(O)C(F)(F)F | -9.444%
CC(O)CNC(=O)c1nc(Cc2c(Cl)cccc2Cl)no1 (centres undefined) | 19.28%
Cc1ccc(CC2CCCN2CC(=O)NCc2cccnc2)cc1 (centres undefined) | 13.39%
CS(=O)(=O)N1CCCC(c2nc(-c3ccccc3)c[nH]2)C1 (centres undefined) | 4.975%
O=C(Cc1ccn[nH]1)Nc1cncc(Br)c1O | 104.6%
Cn1nccc1-c1cccc(CC2CCN(S(C)(=O)=O)C2)n1 (centres undefined) | 50.09%

Structure (SMILES) | Percent Effect
CCCN(CC(=O)NC)C(=O)c1ccc(-c2nc(C)cs2)cc1 | 8.736%
CCOc1ccccc1C(=O)N1CC(=O)N(C2CCC2)CC(O)C1 (centres undefined) | 12.12%
CN1CCC(NC(=O)Nc2ccc(F)c(-n3cccc3)c2)C1=O (centres undefined) | 84.66%
CCOc1ccccc1C(=O)NCCc1ccoc1 | 23.58%
O=C(CCCOc1ccccc1)N1CCCC1Cn1cccn1 (centres undefined) | -5.631%
NC(=O)c1ccc(OCC(=O)N2CCCC2c2ccc[nH]2)cc1 (centres undefined) | -7.16%
Fc1cccc(NCc2ncc[nH]2)c1 | 35.73%
Cn1cc(N2C(=O)CC[C@@H]3[C@H]2CCN3Cc2cccc(C#N)c2)cn1.O=C(O)C(F)(F)F.O=C(O)C(F)(F)F | 14.16%
Cc1cc(-c2cnc(N3CCCCCC3)nc2-c2cccnc2C)on1 | 62.64%
Cc1cc(C)c(C(=O)N(C)CCN(C)C(=O)OC(C)(C)C)[nH]1 | 68.36%
Cn1ncc2c(N3CCC(CCO)CC3)nc(C(C)(C)C)nc21 | 26.71%
CCn1ccc(NS(=O)(=O)c2cccc(COC)c2)n1 | -1.872%
COCCN(Cc1ccco1)Cc1nc(-c2ccsc2)no1 | -23.17%
Cc1ccccc1CN1CCCC1c1cccc(Nc2nccs2)n1 (centres undefined) | 44.82%
Cc1cc(C(C)(O)CNC(=O)c2ccc(Br)o2)c(C)o1 (centres undefined) | 53.63%
Cc1nc(-c2ccncc2)nc(N(C)CCc2ccncc2)c1C | -4.993%
O=C(Nc1cccnc1)[C@H]1C[C@H]2OCC[C@H]2N(Cc2ccc(F)cc2)C1.O=C(O)C(F)(F)F.O=C(O)C(F)(F)F | 11.11%
CCCN1CCC(c2nc3ccc(-c4ccncc4)cn3n2)CC1.O=C(O)C(F)(F)F.O=C(O)C(F)(F)F | -17.17%
Cl.O=C(NC1CCCC1)c1ccnc(C2CCNCC2)c1 | 56.56%
CCC(CN1CCCCC1)NC(=O)C1(c2cccc(F)c2)CC1.O=C(O)CC(O)(CC(=O)O)C(=O)O (centres undefined) | 45.73%
Cn1cccc1C(O)CNC(=O)COc1ccc(Cl)cc1Cl (centres undefined) | 63.83%
COC(=O)c1ccc(NCc2csc(C)n2)cc1Cl | 15.32%
CN(C)c1cc(C2CCCNC2)ccn1.Cl.Cl (centres undefined) | 40.71%
O=C(Nc1ccccn1)NC(CCCO)c1ccccc1 (centres undefined) | -24.69%
COCCCN1C(=O)CC(N2CCN(c3ccc(F)cc3)CC2)C1=O (centres undefined) | 4.554%
Cc1cc2ccccc2n1CCC(=O)N1CCN(C)CC1C(N)=O (centres undefined) | 81.47%

Structure (SMILES) | Percent Effect
CCc1ccc2c(C3CN(C(C)=O)C3)ncn2c1 | 27.54%
CCc1nnc(Nc2cc(C)nc(C3CN(C(=O)C(C)C)CCO3)c2)s1 (centres undefined) | 1.783%
Cc1ccccc1CN1CCCN(C(=O)c2ccn(C)c(=O)c2)CC1 | -39.51%
CCCN(C(=O)c1cccnc1)c1nc2c(s1)CCc1c-2cnn1C | 30.71%
Cc1nn(C)cc1-c1cc(C(F)(F)F)n(CCCN)n1 | -15.46%
Cc1noc(C)c1CNC(=O)Nc1ccc(N2CCOC2=O)cc1 | -58.42%
COCCO[C@@H]1CCN(C(=O)c2ccnnc2)[C@H]1Cc1cnn(C)c1 | 2.018%
CC(C)N1CC(n2ccnc2-c2nccn2C)CC1=O (centres undefined) | -23.92%
COc1cccc(-c2nc(C)c(C(=O)N[C@H](CO)CCSC)s2)c1 | 3.237%
COc1c(C2CCCN2C(=O)c2cncnc2C)c(C)nn1C (centres undefined) | -27.58%
CN(c1ncccc1CNC(=O)c1cscn1)C1CCCCC1 | 20.11%
CC(C)c1nc(-c2cc(C(=O)NCCCO)c3ccccn23)cs1 | 21.42%
Cc1nn(C)c2c(NCc3ccncc3)nc(C3CC3)nc12 | -8.977%
COc1ccc2c(ccn2CC(=O)N2CCCC2Cn2cccn2)c1 (centres undefined) | 24.26%
O=C(CC1CCCC1)N1CCOC(c2nc(-c3ncccn3)no2)C1 (centres undefined) | 12.79%
CSCC(=O)Nc1nccn1Cc1ccc(Br)cc1 | 106.3%
Cc1c(Cl)cccc1NC(=O)N1CCN(Cc2ccccn2)CC1 | 28.2%
COCCCNC(=O)C(C)n1nc(-c2ccco2)cc(N)c1=O (centres undefined) | 37.24%
Cn1ccc(CNC(=O)Nc2ccc(S(=O)(=O)C(F)F)cc2)c1 | 50.21%
CS(=O)(=O)N1CC[C@]2(O)CCN(CCCC(=O)c3ccccc3)C[C@@H]2C1 | 2.425%
COCCCNC(=O)Nc1ncc(-c2cccc(OC)c2)n1CCOC | 20.98%
Cc1cc(C(=O)N2CC[C@H]3[C@@H]2CCC(=O)N3c2ccccc2)no1 | 0.08428%
CN1CC(=O)c2sc(NCCc3ccccc3)nc2C1 | -47.63%
NC(=O)C1=NN2C(=NS(=O)(=O)c3ccccc32)N1 | 18.26%
CCS(=O)(=O)Nc1cnn(Cc2cccc(Cl)c2)c1 | -14.58%
Cc1nc(CN2C(=O)COC3(CCN(CC4CC4)CC3)C2C)cs1.O=C(O)C(F)(F)F (centres undefined) | 6.692%
